Rows were chosen to be rich in hits. Some 4% of all compounds tested hit in one or more screens of this group.
CF NFkB block: blocks PAF-induced NF-kB reporter in cystic fibrosis cells; KKLEB NF-kB-GFP reporter, GFP fluorescence overnight; inhibition, % at 5 µM; hit rate 0.86% among 360,000; AID 588850;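 active = at least 50% inhibition at 5 µM, scaled per plate between neutral and stimulator controls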;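 note: PAF is a Pseudomonas aeruginosa culture filtrate used as stimulus; plate controls were PAF-stimulated DMSO wells for no effect and unstimulated DMSO wells for full effect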
TROY NFkB inh: blocks TROY-dependent signaling in reporter cells | Q293 LMP1-TROYcd NF-kB luciferase reporter, 4 h | inhibition, % at 10 µM | hit rate 0.98% among 360,000 | AID 1347056;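 active = compounds whose plate-normalised and pattern-corrected inhibition of the luciferase reporter signal at the single screening dose is 50% or more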
TWEAK-Fn14 inh: blocks TWEAK-Fn14 interaction in a reporter cell assay. TWEAK-stimulated Fn14 reporter cells, luciferase luminescence, 8 h. hit rate 2% among 360,000. inhibition, % at 10 µM. AID 1159606; in the data active = inhibition above about 50%
Peg3 prom inh: inhibitors of Peg3 promoter; HeLa PEG-Prom luciferase reporter, luminescence, overnight; inhibition, % at 20 µM; hit rate 1.7% among 360,000; AID 588405;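 active = inhibition of at least 50% at 20 µM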
KKLEB cytotox: counter-screen for CF NF-kB inhibitors: cytotoxicity; KKLEB CF airway cells viability, ATPlite luminescence, overnight; active compounds read low; cells stimulated with P. aeruginosa culture filtrate; activity change (cytotoxicity), % at 5 µM; hit rate 0.36% among 360,000;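 active = corrected activity change at or below -50% at 5 µM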
HIF-2a block: inhibitors of HIF-2a; hit rate 0.72% among 360,000; 786-0 RCC cells HIF-2a reporter, luciferase luminescence, overnight; inhibition, % at 18.8 µM;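 active = inhibition of the luminescence signal of 40% or more relative to plate controls, in a single-dose primary screen at 18.75 µM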
Starred values were filed as active, the others as inactive; . = not tested or not shown; ! = not confirmed by another sample.

SMILES	CF NFkB block	TROY NFkB inh	TWEAK-Fn14 inh	Peg3 prom inh	KKLEB cytotox	HIF-2a block
O=C(O)c1cccc(N/N=C/c2ccc(OC(F)(F)F)cc2)c1	-3.8	-64.0	-18.4	14.0	4.4	16.6
Cc1cc(Nc2ccccc2)nn1C(=O)c1ccc(Br)cc1	-3.9	.	52.6*	-94.1	7.7	-10.2
COc1cc(OC)nc(Nc2nc(C(N)Cc3ccc(F)cc3)cs2)n1 (configuration not stated)	25.4	-9.3	-11.2	95.7*	-20.0	15.2
O=C(Nc1nc2ccccc2[nH]1)c1cccc(Br)c1	-11.7	-31.9	31.1	-239.1	3.5	-273.2
O=C1CN(C(=O)c2ccccc2Cl)c2ccccc2N1	-6.6	-7.8	3.0	12.2	4.7	25.7
CS(=O)(=O)N(CCc1ccccc1)CC(=O)N1CCN(c2ccccc2F)CC1	2.1	-14.4	83.7*	21.4	0.9	9.6
CCCOc1ccc(/C(CC)=N/NC(=O)C2(C)CC2(Br)Br)cc1 (configuration not stated)	34.2	3.3	-13.2	8.9	-51.6*	1.6
COc1ccc(N=Nc2ccc3ccccc3c2)c(O)c1	-13.5	62.8*	80.9*	-153.3	-18.7	-75.0
COc1cc(/C=C/C(=O)c2ccc(F)cc2)cc(OC)c1OC	10.4	25.6	84.2*	9.9	2.6	39.4
CCc1ccc2nc(N(CCCN(C)C)C(=O)c3ccc(S(=O)(=O)N(C)C4CCCCC4)cc3)sc2c1	20.5	-21.5	-29.7	79.0*	-24.9	25.8
Cc1ccsc1C(=O)Nc1ccc2c(c1)OCCO2	-1.1	-15.5	32.7	-128.3	-8.9	-88.6
CCOC(=O)c1cnc2c(C#N)cnn2c1N	1.2	-5.7	26.6	-2.9	18.9	-0.1
CCc1ccc(N=c2c([N+](=O)[O-])nn(-c3ccc4c(c3)OCCO4)n2O)cc1	-9.6	26.4	25.7	-165.4	3.7	-118.8
[C-]#[N+][C@H](O[C@@H]1O[C@H](CO)[C@@H](O)[C@H](O)[C@H]1O)c1ccccc1	-7.5	-11.1	23.5	-6.3	1.8	13.6
CCOCCn1ccc2c(OCC(=O)Nc3ccc(OC)cc3OC)cccc2c1=O	9.7	18.0	-13.4	51.9*	-10.1	15.3
Cc1nc(Nc2ccc(Cl)c(Cl)c2)sc1C(=O)Nc1ccccc1	8.9	38.1	84.2*	-42.5	1.3	-172.6
Cc1cccc(OCC(=O)NC(=S)N2CCCc3ccccc32)c1	-2.0	39.5	56.3*	-68.2	2.4	-46.3
CC(=O)c1ccc(S(=O)(=O)Nc2ccc(C(=O)NCC(c3ccco3)N3CCCC3)cc2)cc1 (configuration not stated)	4.0	-11.8	-1.4	1.9	4.3	10.7
CC1=C(/C=C/C(C)=C/C=C/C(C)=C/C(=O)Nc2ccc(O)cc2)C(C)(C)CCC1	3.5	16.6	20.4	61.2*!	-8.7	11.2
COc1ccccc1COCC(O)CNCCc1ccc(C(F)(F)F)cc1 (configuration not stated)	1.4	-5.7	3.2	-12.2	-18.4	9.4
Cc1ccc(Cn2ccc(NC(=O)c3nn(C)cc3[N+](=O)[O-])n2)cc1	-14.1	-8.4	19.6	48.5	15.0	-70.3
COc1ccc(NC(=O)c2nc3ccccc3s2)cc1	-14.4	38.2	61.0*	-85.7	-7.8	-56.5
O=C1Nc2cc(C(=O)N3CCc4ccccc4C3)ccc2S/C1=C\c1ccccc1	0.4	18.4	27.9	12.8	0.1	11.9
CC(=O)OCC(=O)[C@@]1(O)CC[C@H]2[C@@H]3CCC4=CC(=O)C=C[C@]4(C)[C@@]3(F)[C@@H](O)C[C@@]21C	65.3*	20.3	-2.0	4.3	-15.8	23.3
Cc1ccc(-c2csc(Cc3nc(-c4cc5ccccc5oc4=O)cs3)n2)cc1	-15.4	-64.6	23.4	-29.6	-5.6	-24.5
COc1ccc(CNCCC(c2ccc(OC)cc2)c2ccccc2OC)cc1 (configuration not stated)	0.7	8.8	-7.8	18.6	1.9	17.5
CCCc1cnc(Nc2nc(C(N)Cc3ccc(OC)cc3)cs2)nc1 (configuration not stated)	10.1	-3.3	-20.9	99.7*	-18.4	-11.4
O=C(CCNC(=O)c1ccccc1Cl)Nc1nc(-c2ccc(F)cc2)cs1	-12.1	17.8	18.0	-6.4	9.0	-6.2
CCC1C(c2ccccc2)N(C)C(c2ccccc2)CC1(O)c1ccccc1 (configuration not stated)	26.1	1.8	8.7	35.2	2.8	32.8

Screening results from PubChem BioAssay.
